In all, about 68,000 sequences were measured (“fluorescence intensity (a.u.)”: median about 9,100, highest 2% from about 16,000 on). For the sample, the highest values were picked, then their nearest neighbours and some sequences at random.

Sequence of OsWRKY34 (Q0JBA9 entry or part of it): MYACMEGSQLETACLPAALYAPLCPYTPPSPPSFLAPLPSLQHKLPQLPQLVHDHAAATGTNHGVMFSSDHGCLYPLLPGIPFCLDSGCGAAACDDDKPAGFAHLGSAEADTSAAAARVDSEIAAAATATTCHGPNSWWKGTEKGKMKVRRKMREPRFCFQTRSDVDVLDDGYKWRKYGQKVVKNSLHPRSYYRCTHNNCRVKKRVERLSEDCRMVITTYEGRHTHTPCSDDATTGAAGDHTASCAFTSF

The test deals with OsWRKY34 (Oryza sativa, UniProt Q0JBA9 1-250). Put plainly: protein-binding microarray (RPBM); PBS, 2% BSA, 51.3 ng/ul salmon testes DNA, 50 uM zinc acetate, 200 nM TF, 25 C, 1 h; high values mean tight binding. Particulars: protein: recombinant; tags: N-terminal polyhistidine and DsRed monomer fusion (pET32a); label: CyDye5-dUTP incorporated in the synthesized complementary strand; 3' TTTTT single-stranded linker to array surface; dsDNA, one strand shown. In a few lines:
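In PBS with 2% BSA, salmon testes DNA and 50 µM zinc acetate, 200 nM protein was incubated on a custom Agilent array at 25 °C for 1 h and then washed off. The array had been made double-stranded by primer extension with Cy5-dUTP and blocked with 2% BSA. The proteins were transcription factors fused N-terminally to polyhistidine and DsRed, expressed in E. coli BL21-CodonPlus and purified on Ni–NTA. The binding signal is per-feature fluorescence intensity (arbitrary units) from an Axon 4000B scanner.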
For the sequence “ATACTCTTGGTTTATCTTTGATTTTGTATATCTTTTTATTCGGAGTCACCTAGTGCAG”, the binding signal is 9720 fluorescence intensity (a.u.). Then “ATTTTAGGGGAGGGTTTTACTTAGCAACTTTCATCTTATTCGGAGTCACCTAGTGCAG”, with 15800 fluorescence intensity (a.u.); and “AGATACATACGCCCACCCGCCGCGCCCACTTCCGTCCAAACGGAGTCACCTAGTGCAG”, with 8490 fluorescence intensity (a.u.). Regarding “ATAATCTCCACATGCATCGTCGCTGTATTTTTTGGTTTCACGGAGTCACCTAGTGCAG”, the binding signal was 8510 fluorescence intensity (a.u.). For the sequence “CCGCTGTCGTCGTCTCGTCTCTGTGTGTGTGTCTCCATCACGGAGTCACCTAGTGCAG”, the binding signal is 8280 fluorescence intensity (a.u.). Then “GTTGATTTTTTTTAAATATGTTTGACCGTTCGTCTTATTCCGGAGTCACCTAGTGCAG”, with 8600 fluorescence intensity (a.u.); and “GGCCAATAAGTTCCAGTTCTCTTCTTAAGGCCCATTAGACCGGAGTCACCTAGTGCAG”, with 61800 fluorescence intensity (a.u.); and “ATTTTCGTGTTATTTTTGGTTCTGGTTGATTGATCGATTTCGGAGTCACCTAGTGCAG”, with 12900 fluorescence intensity (a.u.). In the case of “GTTTCCTTCGTTTCAGATTACTCATTATTTTAGCTTTTTTCGGAGTCACCTAGTGCAG”, the binding signal was 13800 fluorescence intensity (a.u.). Regarding “TCTCGGCTCGCAATGCTTTTTGGAGTTTTGTTTCTCTCCCCGGAGTCACCTAGTGCAG”, the binding signal is 10200 fluorescence intensity (a.u.). Then “CTGCGGGGAGGTGTAGGAGGAGGAGGGCGGAGGAGGTGGTCGGAGTCACCTAGTGCAG”, with 8780 fluorescence intensity (a.u.); and “GCAGCATCACTCCATGTTCTCTCTTCCTACTCTCCATACTCGGAGTCACCTAGTGCAG”, with 16800 fluorescence intensity (a.u.); and “GTTCTTCGTTAATACGGTGCTTTCATTATTTTGTTTTCCCCGGAGTCACCTAGTGCAG”, with 16600 fluorescence intensity (a.u.). In the case of “CTCTCATGTATATACATTAATTATGTTTTTGTCCCCATTTCGGAGTCACCTAGTGCAG”, the binding signal is 9950 fluorescence intensity (a.u.). In the case of “CCATCTCCTTCAGCCTTCGCTTCATCTGGTCGAGCTCCTGCGGAGTCACCTAGTGCAG”, the binding signal is 9080 fluorescence intensity (a.u.). The figure for “TCCGCTGCCTTCGATTCTTGGTAAGCCCCTAATTCTCCTTCGGAGTCACCTAGTGCAG” is 8420 fluorescence intensity (a.u.). Consider “CCATTGTTAGGGTTAAGTCTTATTTCACCACATCGTTTTTCGGAGTCACCTAGTGCAG”, for which the binding signal is 8740 fluorescence intensity (a.u.). In the case of “AGGAGGGCGGAGGAGGTGGTGGTGGTGGTGGTGGAGAGAGCGGAGTCACCTAGTGCAG”, the binding signal was 25700 fluorescence intensity (a.u.). With “TGTGATTTGCACCGCATACTTTCCCCGACAATAGATCATCCGGAGTCACCTAGTGCAG”, the binding signal is 8850 fluorescence intensity (a.u.). The figure for “TTAATAGATGACGCCGTTGATTTTTTCTCACATGTTTGACCGGAGTCACCTAGTGCAG” is 11600 fluorescence intensity (a.u.); for “ATGGTGGGCTTGTATTGTCCTGCAGTCCTGCTTGTTTTACCGGAGTCACCTAGTGCAG” it is 10700 fluorescence intensity (a.u.). As for “TTCTACAGGAGTATCATCATCTTTGTGTTCTGGCTCCTGTCGGAGTCACCTAGTGCAG”, the binding signal was 9040 fluorescence intensity (a.u.). The figure for “GCTTCGCTTTGCGCTCTCTCTATCTCTCTCTCTTCCAAAACGGAGTCACCTAGTGCAG” is 8490 fluorescence intensity (a.u.); for “AAGGGTGTATTTATTGGTGCAATAGCGTTTTTGTTTGACCCGGAGTCACCTAGTGCAG” it is 8690 fluorescence intensity (a.u.). Then “GAACTAGTCCGCCTAATTGTTGGCTCTCTTATCTCTTCATCGGAGTCACCTAGTGCAG”, with 12100 fluorescence intensity (a.u.); and “TTGGGAGGGAGAGTGGTAAAGGGTGCTGGGGCTTTGGCTGCGGAGTCACCTAGTGCAG”, with 8840 fluorescence intensity (a.u.); and “GATGGCTTCGATTTGCTGTGTTACTTCTTTTTTCTAGTTTCGGAGTCACCTAGTGCAG”, with 16900 fluorescence intensity (a.u.). Then “GTTATCAGCTTTTCTTTTTTTTTTGAAATTTCAGATTATTCGGAGTCACCTAGTGCAG”, with 8980 fluorescence intensity (a.u.). In the case of “GAAAGATTTTCACCGTTTGGGTAGGTTGGGGATGGGATGACGGAGTCACCTAGTGCAG”, the binding signal is 11400 fluorescence intensity (a.u.). For “TGCTGGTGGTGGTGGTGGGGATCGAGCCGCTCGCTTCGACCGGAGTCACCTAGTGCAG”, the binding signal is 11700 fluorescence intensity (a.u.). As to “GCACCAACCATCTCACCCGTCCGACGTGGCAGCAGCAACCCGGAGTCACCTAGTGCAG”, the binding signal was 8770 fluorescence intensity (a.u.). For “TACTACTCCCTCCGTTTCAAAATGTTTGACACCGTTGACTCGGAGTCACCTAGTGCAG”, the binding signal was 13100 fluorescence intensity (a.u.). With “CACGCTGCACTGCACCGCTTTACGCCATCTCGCCAATTTTCGGAGTCACCTAGTGCAG”, the binding signal was 10300 fluorescence intensity (a.u.).

For “TTATCACAGATTCACAGTCCTTTGCCTTCATAAACACCTCCGGAGTCACCTAGTGCAG”, the binding signal was 65500 fluorescence intensity (a.u.). As to “TAATACTCCTACTATGGACTTGTTCTCCGTGTTGCTTATTCGGAGTCACCTAGTGCAG”, the binding signal is 10200 fluorescence intensity (a.u.). The figure for “TCCCCATGCCATGCAAAATAAATATCCATATTACCGTTTCCGGAGTCACCTAGTGCAG” is 8320 fluorescence intensity (a.u.). Then “AGTTCGGGGTGGTTTAAAGTGTAAAAAAATGTTAATAAAACGGAGTCACCTAGTGCAG”, with 8870 fluorescence intensity (a.u.); and “GTTGGGGAGCGGGGTGTGTGTGCCAGGCGCTCGGGCGGGGCGGAGTCACCTAGTGCAG”, with 19500 fluorescence intensity (a.u.). Turning to “GCCTCGACATGCGCGTCCGATTTATCCCCTTTTTTTTTTTCGGAGTCACCTAGTGCAG”, the binding signal was 8470 fluorescence intensity (a.u.). For “GAGCCCGTACTCATTTCTCGCCAAGTGCACCACTTCACTCCGGAGTCACCTAGTGCAG”, the binding signal is 10700 fluorescence intensity (a.u.).

Take “GTTTTGCACATCCGGTTTTCTCTCTCTCTCTCTCTCCTTTCGGAGTCACCTAGTGCAG”: the binding signal is 16700 fluorescence intensity (a.u.). Then “TTTGTGGGGCTCTCTCTTTGATGCTTTCTTCTCTTTAGCTCGGAGTCACCTAGTGCAG”, with 10000 fluorescence intensity (a.u.).

Values taken from article PMC7819943, “Rice protein-binding microarrays: a tool to detect cis-acting elements near promoter regions in rice”.
